# PMC7862700, “An all-to-all approach to the identification of sequence-specific readers for epigenetic DNA modifications on cytosine”
# Assays:
# Experiment in all cases: DAPPL (digital affinity profiling via proximity ligation, sequencing); 10 mM Tris-HCl pH 7.5, 50 mM NaCl, 1 mM DTT, 4% glycerol, room temperature, 30 min; GST-TFs on glutathione beads, 16-mer random dsDNA library, 0.1% formaldehyde crosslink after washing; high values mean tight binding
# FLI1 = target: T1, FLI1 (Homo sapiens, UniProt Q01543 1-452); conditions: protein: recombinant; tags: N-terminal GST; dsDNA, one strand shown
# T1 sequence: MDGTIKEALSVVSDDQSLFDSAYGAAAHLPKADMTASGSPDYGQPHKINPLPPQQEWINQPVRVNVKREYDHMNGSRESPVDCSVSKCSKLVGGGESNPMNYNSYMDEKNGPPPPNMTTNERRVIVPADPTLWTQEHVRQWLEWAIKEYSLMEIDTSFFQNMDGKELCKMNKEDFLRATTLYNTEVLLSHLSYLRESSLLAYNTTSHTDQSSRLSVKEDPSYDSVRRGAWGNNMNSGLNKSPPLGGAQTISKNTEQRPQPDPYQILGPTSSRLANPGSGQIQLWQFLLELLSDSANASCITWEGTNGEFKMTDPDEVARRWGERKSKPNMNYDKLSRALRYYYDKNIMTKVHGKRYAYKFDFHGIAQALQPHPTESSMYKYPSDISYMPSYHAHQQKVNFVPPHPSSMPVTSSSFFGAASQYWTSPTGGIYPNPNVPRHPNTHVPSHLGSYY
# In short: (§1)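 Yeast served to express human transcription factors as GST fusions, which were then captured on glutathione beads and labelled with DNA barcodes. Pooled with a tag-only sample, they were incubated with 200 nmole of a 16-mer random double-stranded DNA library for 30 min at room temperature in Tris/NaCl/DTT/glycerol buffer, washed, crosslinked with 0.1% formaldehyde, ligated by proximity, amplified by PCR and sequenced. Dividing each hexamer's read frequency for a factor by its frequency for the tag-only sample gives the binding signal.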
# ELK1 = target: T2, ELK1 (Homo sapiens, UniProt P19419 1-428); conditions: protein: recombinant; tags: N-terminal GST; dsDNA, one strand shown
# T2 sequence: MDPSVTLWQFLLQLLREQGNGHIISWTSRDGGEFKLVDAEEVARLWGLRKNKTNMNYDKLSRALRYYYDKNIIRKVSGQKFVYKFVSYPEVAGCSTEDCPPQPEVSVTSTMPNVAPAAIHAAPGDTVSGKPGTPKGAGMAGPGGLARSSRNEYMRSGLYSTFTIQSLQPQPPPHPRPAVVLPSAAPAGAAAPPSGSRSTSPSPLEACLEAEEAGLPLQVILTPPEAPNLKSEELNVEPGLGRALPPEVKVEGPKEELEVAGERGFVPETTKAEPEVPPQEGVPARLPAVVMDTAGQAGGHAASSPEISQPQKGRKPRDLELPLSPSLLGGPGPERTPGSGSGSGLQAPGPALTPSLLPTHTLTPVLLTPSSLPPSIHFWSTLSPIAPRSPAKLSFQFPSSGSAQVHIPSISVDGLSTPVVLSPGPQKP
# In short: as §1
# GABPA = target: T3, GABPA (Homo sapiens, UniProt Q06546 1-454); conditions: protein: recombinant; tags: N-terminal GST; dsDNA, one strand shown
# T3 sequence: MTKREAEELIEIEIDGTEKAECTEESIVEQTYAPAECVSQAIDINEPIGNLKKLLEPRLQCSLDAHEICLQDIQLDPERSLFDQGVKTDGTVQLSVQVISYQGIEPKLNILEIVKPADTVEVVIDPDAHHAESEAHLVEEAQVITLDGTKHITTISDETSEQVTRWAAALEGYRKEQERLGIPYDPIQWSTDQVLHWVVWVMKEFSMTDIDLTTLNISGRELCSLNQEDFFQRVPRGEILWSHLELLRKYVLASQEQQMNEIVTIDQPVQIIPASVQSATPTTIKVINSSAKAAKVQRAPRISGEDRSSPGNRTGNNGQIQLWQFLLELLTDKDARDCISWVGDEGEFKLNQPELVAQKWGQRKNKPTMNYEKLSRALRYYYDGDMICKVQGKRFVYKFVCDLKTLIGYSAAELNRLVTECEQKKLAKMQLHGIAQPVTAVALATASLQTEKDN
# In short: as §1
# ERG = target: T4, ERG (Homo sapiens, UniProt P11308 1-479); conditions: protein: recombinant; tags: N-terminal GST; dsDNA, one strand shown
# T4 sequence: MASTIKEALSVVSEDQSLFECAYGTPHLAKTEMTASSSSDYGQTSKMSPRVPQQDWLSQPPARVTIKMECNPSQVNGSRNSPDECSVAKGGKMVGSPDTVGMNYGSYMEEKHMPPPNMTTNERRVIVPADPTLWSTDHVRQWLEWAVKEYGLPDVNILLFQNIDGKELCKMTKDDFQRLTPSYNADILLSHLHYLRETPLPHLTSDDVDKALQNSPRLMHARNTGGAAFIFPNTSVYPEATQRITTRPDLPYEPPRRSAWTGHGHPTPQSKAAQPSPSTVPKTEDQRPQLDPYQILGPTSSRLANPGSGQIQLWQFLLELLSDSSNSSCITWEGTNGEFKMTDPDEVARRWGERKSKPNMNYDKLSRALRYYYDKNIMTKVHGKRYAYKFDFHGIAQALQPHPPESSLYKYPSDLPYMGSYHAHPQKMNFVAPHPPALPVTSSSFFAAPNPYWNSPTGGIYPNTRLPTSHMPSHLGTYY
# In short: as §1
# ELF1 = ELF1 (Homo sapiens, UniProt P32519 1-619); conditions: protein: recombinant; tags: N-terminal GST; dsDNA, one strand shown
# In short: as §1
# EHF = target: T5, EHF (Homo sapiens, UniProt Q9NZC4 1-300); conditions: protein: recombinant; tags: N-terminal GST; dsDNA, one strand shown
# T5 sequence: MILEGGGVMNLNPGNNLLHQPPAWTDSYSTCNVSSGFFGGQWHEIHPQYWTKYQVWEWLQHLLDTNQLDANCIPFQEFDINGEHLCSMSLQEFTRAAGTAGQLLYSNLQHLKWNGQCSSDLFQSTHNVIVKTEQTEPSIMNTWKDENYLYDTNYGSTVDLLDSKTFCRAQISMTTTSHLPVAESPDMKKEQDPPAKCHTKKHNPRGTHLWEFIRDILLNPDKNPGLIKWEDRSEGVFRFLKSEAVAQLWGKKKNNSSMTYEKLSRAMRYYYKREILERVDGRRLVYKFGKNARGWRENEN
# In short: as §1
# SPI1 = SPI1 (Homo sapiens, UniProt P17947 1-270); conditions: protein: recombinant; tags: N-terminal GST; dsDNA, one strand shown
# In short: as §1
# SPIB = SPIB (Homo sapiens, UniProt Q01892 1-262); conditions: protein: recombinant; tags: N-terminal GST; dsDNA, one strand shown
# In short: as §1
# ELK3 = target: T6, ELK3 (Homo sapiens, UniProt P41970 1-407); conditions: protein: recombinant; tags: N-terminal GST; dsDNA, one strand shown
# T6 sequence: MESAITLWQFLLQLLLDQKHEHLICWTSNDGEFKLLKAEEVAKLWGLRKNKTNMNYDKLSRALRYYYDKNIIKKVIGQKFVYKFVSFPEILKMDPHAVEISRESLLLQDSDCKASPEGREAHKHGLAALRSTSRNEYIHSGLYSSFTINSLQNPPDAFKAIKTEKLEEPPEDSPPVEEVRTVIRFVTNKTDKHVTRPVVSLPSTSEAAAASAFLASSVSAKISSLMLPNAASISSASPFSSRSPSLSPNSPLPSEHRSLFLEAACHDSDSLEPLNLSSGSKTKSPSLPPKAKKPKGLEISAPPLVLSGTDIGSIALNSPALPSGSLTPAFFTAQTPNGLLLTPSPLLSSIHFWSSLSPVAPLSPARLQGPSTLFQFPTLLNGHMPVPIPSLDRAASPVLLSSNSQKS
# In short: as §1
# FEV = target: T7, FEV (Homo sapiens, UniProt Q99581 1-238); conditions: protein: recombinant; tags: N-terminal GST; dsDNA, one strand shown
# T7 sequence: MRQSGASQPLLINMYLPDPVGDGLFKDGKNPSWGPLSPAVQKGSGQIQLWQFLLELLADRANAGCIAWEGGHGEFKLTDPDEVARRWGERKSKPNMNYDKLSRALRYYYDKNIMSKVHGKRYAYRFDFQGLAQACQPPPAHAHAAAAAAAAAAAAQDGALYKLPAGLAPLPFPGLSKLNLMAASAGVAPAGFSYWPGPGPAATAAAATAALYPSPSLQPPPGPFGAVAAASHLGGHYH
# In short: as §1
# ETV5 = ETV5 (Homo sapiens, UniProt P41161 1-510); conditions: protein: recombinant; tags: N-terminal GST; dsDNA, one strand shown
# In short: as §1
# HSF1 = HSF1 (Homo sapiens, UniProt Q00613 1-529); conditions: protein: recombinant; tags: N-terminal GST; chain copies: 3; dsDNA, one strand shown
# In short: as §1
# SPIC = target: T8, SPIC (Homo sapiens, UniProt Q8N5J4 1-248); conditions: protein: recombinant; tags: N-terminal GST; dsDNA, one strand shown
# T8 sequence: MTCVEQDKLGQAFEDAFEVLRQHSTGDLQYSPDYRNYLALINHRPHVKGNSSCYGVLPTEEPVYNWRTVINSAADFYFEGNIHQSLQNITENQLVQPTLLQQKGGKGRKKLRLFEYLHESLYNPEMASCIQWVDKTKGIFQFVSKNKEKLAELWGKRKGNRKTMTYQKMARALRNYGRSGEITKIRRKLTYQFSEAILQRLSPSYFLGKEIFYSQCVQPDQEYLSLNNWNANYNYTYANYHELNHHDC
# In short: as §1
# ELF4 = ELF4 (Homo sapiens, UniProt Q99607 1-663); conditions: protein: recombinant; tags: N-terminal GST; dsDNA, one strand shown
# In short: as §1
# ELK4 = target: T9, ELK4 (Homo sapiens, UniProt P28324-2 1-405); conditions: protein: recombinant; tags: N-terminal GST; dsDNA, one strand shown
# T9 sequence: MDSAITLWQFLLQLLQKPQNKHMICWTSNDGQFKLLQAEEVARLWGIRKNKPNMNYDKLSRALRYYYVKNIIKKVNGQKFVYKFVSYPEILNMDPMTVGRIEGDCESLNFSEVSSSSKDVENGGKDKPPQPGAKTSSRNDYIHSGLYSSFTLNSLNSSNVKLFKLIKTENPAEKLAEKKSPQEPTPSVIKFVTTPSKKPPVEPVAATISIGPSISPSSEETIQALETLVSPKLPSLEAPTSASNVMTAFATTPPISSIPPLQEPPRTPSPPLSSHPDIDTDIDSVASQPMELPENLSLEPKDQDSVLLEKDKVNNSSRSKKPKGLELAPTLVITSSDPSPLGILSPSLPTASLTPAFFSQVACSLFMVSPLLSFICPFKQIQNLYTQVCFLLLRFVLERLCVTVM
# In short: as §1
# ETV2 = target: T10, ETV2 (Homo sapiens, UniProt O00321 1-342); conditions: protein: recombinant; tags: N-terminal GST; dsDNA, one strand shown
# T10 sequence: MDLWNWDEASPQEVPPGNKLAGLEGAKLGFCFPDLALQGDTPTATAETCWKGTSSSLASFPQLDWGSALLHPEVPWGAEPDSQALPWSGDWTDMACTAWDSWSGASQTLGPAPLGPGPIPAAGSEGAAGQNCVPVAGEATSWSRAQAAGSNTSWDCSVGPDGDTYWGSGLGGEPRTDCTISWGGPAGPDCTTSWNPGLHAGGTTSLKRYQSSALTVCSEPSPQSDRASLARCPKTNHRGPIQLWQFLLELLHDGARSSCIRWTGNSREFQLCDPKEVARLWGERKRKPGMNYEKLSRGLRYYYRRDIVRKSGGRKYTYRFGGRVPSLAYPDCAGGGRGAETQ
# In short: as §1
# ELF3 = target: T11, ELF3 (Homo sapiens, UniProt P78545 1-371); conditions: protein: recombinant; tags: N-terminal GST; dsDNA, one strand shown
# T11 sequence: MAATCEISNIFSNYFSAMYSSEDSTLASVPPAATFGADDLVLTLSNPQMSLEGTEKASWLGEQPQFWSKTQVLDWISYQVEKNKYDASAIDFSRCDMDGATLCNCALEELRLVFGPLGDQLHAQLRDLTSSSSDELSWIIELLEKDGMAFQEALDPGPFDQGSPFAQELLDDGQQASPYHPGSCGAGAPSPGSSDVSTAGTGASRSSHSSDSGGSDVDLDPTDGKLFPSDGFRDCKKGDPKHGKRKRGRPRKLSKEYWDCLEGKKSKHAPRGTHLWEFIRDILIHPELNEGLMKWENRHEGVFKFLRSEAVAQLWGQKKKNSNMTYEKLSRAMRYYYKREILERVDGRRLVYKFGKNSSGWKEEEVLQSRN
# In short: as §1
# CRX = CRX (Homo sapiens, UniProt O43186 1-299); conditions: protein: recombinant; tags: N-terminal GST; dsDNA, one strand shown
# In short: as §1
# ETV1 = ETV1 (Homo sapiens, UniProt P50549 1-477); conditions: protein: recombinant; tags: N-terminal GST; dsDNA, one strand shown
# In short: as §1
# Sequence of HSF1 (Q00613 whole entry): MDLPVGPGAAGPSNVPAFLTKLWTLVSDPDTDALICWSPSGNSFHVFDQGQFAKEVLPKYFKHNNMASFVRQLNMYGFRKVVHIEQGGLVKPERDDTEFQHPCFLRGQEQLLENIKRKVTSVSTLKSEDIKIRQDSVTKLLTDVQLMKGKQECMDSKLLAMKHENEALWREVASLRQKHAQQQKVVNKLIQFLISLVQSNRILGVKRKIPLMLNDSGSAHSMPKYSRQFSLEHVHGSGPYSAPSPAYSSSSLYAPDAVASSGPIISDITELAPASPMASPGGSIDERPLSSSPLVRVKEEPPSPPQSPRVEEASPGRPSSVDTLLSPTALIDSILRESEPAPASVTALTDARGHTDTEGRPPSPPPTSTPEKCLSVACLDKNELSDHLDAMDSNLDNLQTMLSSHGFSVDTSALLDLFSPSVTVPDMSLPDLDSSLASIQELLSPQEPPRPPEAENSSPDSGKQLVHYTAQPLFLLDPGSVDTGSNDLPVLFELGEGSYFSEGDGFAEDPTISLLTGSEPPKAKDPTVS
# Sequence of ELF4 (Q99607 whole entry): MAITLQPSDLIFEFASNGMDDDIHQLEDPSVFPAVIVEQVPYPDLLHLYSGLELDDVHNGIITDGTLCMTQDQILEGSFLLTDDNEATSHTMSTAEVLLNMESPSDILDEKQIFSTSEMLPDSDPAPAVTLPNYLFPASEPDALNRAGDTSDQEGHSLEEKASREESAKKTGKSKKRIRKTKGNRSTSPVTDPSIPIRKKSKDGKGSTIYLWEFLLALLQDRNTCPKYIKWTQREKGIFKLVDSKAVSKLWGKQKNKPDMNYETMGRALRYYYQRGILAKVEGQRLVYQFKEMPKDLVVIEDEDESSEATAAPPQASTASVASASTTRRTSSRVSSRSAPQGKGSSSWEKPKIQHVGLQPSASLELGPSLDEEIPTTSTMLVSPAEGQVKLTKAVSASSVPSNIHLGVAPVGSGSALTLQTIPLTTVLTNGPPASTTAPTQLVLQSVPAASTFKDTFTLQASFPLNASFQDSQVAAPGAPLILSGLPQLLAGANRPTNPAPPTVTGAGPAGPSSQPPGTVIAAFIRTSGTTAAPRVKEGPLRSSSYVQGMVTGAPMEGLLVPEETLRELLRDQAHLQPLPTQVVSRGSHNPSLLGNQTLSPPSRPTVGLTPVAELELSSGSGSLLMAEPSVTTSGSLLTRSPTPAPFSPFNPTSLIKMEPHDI
# Sequence of ELF1 (P32519 whole entry): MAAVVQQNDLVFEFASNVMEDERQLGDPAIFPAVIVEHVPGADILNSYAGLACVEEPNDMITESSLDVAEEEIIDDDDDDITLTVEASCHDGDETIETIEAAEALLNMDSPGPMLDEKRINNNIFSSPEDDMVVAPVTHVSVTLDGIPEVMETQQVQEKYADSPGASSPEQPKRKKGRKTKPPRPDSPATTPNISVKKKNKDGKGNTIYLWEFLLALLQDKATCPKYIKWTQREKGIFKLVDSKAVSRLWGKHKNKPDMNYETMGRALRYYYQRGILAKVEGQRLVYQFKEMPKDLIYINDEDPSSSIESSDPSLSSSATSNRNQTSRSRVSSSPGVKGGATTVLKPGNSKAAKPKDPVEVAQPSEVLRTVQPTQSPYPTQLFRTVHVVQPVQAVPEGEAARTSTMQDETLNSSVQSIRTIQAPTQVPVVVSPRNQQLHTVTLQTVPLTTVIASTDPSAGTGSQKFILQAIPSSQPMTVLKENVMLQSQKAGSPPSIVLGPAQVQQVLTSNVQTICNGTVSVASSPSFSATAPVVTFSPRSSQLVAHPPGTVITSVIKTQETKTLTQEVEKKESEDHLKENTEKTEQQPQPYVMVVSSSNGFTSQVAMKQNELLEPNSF
# Sequence of ETV1 (P50549 whole entry): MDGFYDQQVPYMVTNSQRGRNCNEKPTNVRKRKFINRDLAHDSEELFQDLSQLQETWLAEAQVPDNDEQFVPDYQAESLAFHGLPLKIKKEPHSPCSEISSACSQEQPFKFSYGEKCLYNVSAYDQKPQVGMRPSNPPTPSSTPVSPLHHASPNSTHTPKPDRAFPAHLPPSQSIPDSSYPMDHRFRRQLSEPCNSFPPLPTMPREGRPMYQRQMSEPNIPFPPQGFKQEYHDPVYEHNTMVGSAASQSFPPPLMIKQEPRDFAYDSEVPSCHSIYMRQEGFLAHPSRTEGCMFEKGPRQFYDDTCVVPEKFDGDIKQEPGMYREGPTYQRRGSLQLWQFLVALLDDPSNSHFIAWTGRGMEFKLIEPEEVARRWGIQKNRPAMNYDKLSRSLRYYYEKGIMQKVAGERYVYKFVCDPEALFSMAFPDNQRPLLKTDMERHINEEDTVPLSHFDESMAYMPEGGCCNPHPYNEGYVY
# Sequence of CRX (O43186 whole entry): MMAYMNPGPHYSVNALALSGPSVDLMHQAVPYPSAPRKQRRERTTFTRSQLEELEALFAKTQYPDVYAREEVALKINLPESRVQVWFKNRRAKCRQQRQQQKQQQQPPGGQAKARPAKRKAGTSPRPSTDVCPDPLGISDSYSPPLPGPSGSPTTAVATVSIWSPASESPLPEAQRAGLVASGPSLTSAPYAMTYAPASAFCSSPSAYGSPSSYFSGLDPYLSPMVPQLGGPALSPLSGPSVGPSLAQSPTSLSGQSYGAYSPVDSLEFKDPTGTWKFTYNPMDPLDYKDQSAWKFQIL
# Sequence of SPIB (Q01892 whole entry): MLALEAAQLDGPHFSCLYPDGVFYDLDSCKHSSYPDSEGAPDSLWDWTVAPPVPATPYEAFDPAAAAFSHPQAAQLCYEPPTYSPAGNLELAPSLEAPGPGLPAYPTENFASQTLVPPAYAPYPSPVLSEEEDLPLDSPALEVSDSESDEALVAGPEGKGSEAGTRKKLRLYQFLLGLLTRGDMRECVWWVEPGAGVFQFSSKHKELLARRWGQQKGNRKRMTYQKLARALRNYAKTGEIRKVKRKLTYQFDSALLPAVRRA
# Sequence of ETV5 (P41161 whole entry): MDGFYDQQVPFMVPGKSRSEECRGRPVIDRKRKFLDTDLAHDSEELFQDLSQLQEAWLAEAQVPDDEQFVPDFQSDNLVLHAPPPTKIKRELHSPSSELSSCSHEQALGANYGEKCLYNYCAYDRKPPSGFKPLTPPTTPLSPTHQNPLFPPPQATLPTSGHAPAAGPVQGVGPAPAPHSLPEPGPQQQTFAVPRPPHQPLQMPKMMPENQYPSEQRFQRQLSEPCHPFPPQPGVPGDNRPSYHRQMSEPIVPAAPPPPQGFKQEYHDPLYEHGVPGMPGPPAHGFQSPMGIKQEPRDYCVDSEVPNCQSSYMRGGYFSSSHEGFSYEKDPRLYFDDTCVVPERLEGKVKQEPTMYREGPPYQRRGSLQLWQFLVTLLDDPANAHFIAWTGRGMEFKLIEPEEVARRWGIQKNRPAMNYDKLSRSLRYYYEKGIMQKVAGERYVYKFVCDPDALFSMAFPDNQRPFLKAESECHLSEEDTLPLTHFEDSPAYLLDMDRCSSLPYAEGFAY
sequence,measurement,setting,value
CCTTAA,binding signal,FLI1,"1.38 fold enrichment (6-mer frequency, TF over GST control)"
same,binding signal,ELK1,"1.24 fold enrichment (6-mer frequency, TF over GST control)"
same,binding signal,GABPA,"1.27 fold enrichment (6-mer frequency, TF over GST control)"
same,binding signal,ERG,"1.31 fold enrichment (6-mer frequency, TF over GST control)"
same,binding signal,ELF1,"1.35 fold enrichment (6-mer frequency, TF over GST control)"
same,binding signal,EHF,"1.34 fold enrichment (6-mer frequency, TF over GST control)"
same,binding signal,SPI1,"1.4 fold enrichment (6-mer frequency, TF over GST control)"
same,binding signal,SPIB,"1.45 fold enrichment (6-mer frequency, TF over GST control)"
same,binding signal,ELK3,"1.2 fold enrichment (6-mer frequency, TF over GST control)"
same,binding signal,FEV,"1.33 fold enrichment (6-mer frequency, TF over GST control)"
same,binding signal,ETV5,"1.25 fold enrichment (6-mer frequency, TF over GST control)"
same,binding signal,HSF1,"1.62 fold enrichment (6-mer frequency, TF over GST control)"
same,binding signal,SPIC,"1.22 fold enrichment (6-mer frequency, TF over GST control)"
same,binding signal,ELF4,"1.3 fold enrichment (6-mer frequency, TF over GST control)"
same,binding signal,ELK4,"1.27 fold enrichment (6-mer frequency, TF over GST control)"
same,binding signal,ETV2,"1.35 fold enrichment (6-mer frequency, TF over GST control)"
same,binding signal,ELF3,"1.37 fold enrichment (6-mer frequency, TF over GST control)"
same,binding signal,CRX,"2.17 fold enrichment (6-mer frequency, TF over GST control)"
same,binding signal,ETV1,"1.34 fold enrichment (6-mer frequency, TF over GST control)"
